Screens: PubChem BioAssay, National Center for Advancing Translational Sciences (NCATS)
Hsp90 Hop PPI: qHTS Assay for Disrupters of an Hsp90 Co-Chaperone Interaction; Hsp90 C-terminal peptide / TPR2A (Hop) interaction, human; AlphaScreen TPR2A-His6 binding biotin-Hsp90 C-terminal peptide; 0.44% of 71,000 active; Potency, µM (titrated, usually from 57 µM); active = well fitted curve in either direction with a large enough effect; inconclusive = small, poorly fitted or top-dose-only effect, or another doubt
USP2a inh: qHTS Assay for Inhibitors of Ubiquitin-specific Protease USP2a; AID 927, 2007; USP2a enzymatic assay, qHTS inhibition; Potency, µM (highest dose often 38.3 µM), usual class: inhibitors; 0.1% of 60,000 active; Ubiquitin carboxyl-terminal hydrolase 2 (Homo sapiens), O75604; note: nearly all actives have a fitted effect of over 60% in size
Target sequence (O75604 whole entry, looked up): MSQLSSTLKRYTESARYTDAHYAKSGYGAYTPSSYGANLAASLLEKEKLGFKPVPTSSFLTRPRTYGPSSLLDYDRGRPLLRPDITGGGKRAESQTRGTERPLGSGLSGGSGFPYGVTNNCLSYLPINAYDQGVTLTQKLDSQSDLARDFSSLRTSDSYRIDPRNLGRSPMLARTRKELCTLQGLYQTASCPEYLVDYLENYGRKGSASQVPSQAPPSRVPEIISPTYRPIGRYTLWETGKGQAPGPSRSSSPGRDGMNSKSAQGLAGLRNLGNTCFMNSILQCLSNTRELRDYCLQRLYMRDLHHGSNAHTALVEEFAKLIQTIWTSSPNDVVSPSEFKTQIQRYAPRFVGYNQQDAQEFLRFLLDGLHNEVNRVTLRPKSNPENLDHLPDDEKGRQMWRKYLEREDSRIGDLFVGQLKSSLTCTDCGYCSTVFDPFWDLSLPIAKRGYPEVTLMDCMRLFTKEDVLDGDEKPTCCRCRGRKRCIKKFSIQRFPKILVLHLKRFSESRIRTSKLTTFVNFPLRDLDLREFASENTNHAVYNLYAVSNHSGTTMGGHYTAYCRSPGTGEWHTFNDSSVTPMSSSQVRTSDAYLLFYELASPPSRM
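USP2 core (20 nM final) was preincubated with compound for 30 min at RT in 20 mM Tris-HCl pH 8.0, 2 mM CaCl2, 2 mM beta-mercaptoethanol; Ub-PLA2 (20 nM) plus NBD C6-HPC (20 uM) then added, fluorescence read after 2.5 h.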
UbGFP stabilizer: Ubiquitin-GFP Assay. Ubiquitin-GFP reporter cells, proteasome inhibition, GFP fluorescence; response scale: untreated = 0%, 10 µM MG-132 = 100%. Potency, µM (top dose mostly 45.9 µM), hits mostly activators. 67,000 tested, under 10 active. AID 526, 2006; active = well fitted activation curve with a large enough effect, not every such curve was filed as active; inconclusive = small, poorly fitted or top-dose-only effect, or another doubt; inactive = no such curve, though single readings can be large or run the other way
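Proteasome blockade was scored as a rise in GFP-expressing U2OS cells carrying a ubiquitin(G76V)-GFP construct, imaged after 4 hr compound treatment at 37 °C across a 46 uM–2.9 nM series.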
TsaE inh: qHTS Assay for Inhibitors of YjeE. tRNA threonylcarbamoyladenosine biosynthesis protein TsaE (Escherichia coli (strain …. purified YjeE enzyme, qHTS inhibition assay. Potency, µM. 0.05% of 71,000 active
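Purified YjeE (10 uM) with BODIPY Texas Red-labeled ADP probe (2 uM); compounds pin-transferred, 15 min at room temperature. Binding inhibition read as decreased fluorescence polarization; ADP titration as control.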
BRCT inh green: qHTS Assay for Inhibitors of BRCT-Phosphoprotein Interaction (Green Fluorophore). AID 875, 2007. Potency, µM (series often up to 76.9 µM), usual class: inhibitors. 0.05% of 75,000 active. Breast cancer type 1 susceptibility protein (Homo sapiens), P38398. BRCA1 BRCT-phosphopeptide binding, green fluorescence polarization
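Fluorescence polarization: His-tagged BRCT (~35 kDa BRCA1 C-terminus, 250 nM) bound to 100 nM fluorescein-labeled phosphorylated 10-aa BACH1 peptide, pH 7.3 phosphate buffer with DTT and Tween 20. Compounds incubated 12 min at room temperature; inhibition read as lowered polarization.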
BRCT inh red: qHTS Assay for Inhibitors of BRCT-Phosphoprotein Interaction (Red Fluorophore) | BRCT-phosphopeptide binding, red fluorescence polarization | Potency, µM (titrated, usually from 76.9 µM), usual class: inhibitors | 0.03% of 75,000 active
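Fluorescence polarization: 100 nM His-tagged BRCA1 BRCT with 100 nM TAMRA-labelled phospho-BACH1 decapeptide, phosphate buffer pH 7.3 with 150 mM NaCl, DTT, 0.01% Tween 20; 12 min RT. Binding inhibition seen as FP decrease.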
A number is an active result; i = inactive; ? = inconclusive; nt = no result shown; ! = not active in a repeat; [ ] = another dose, or the depositor's remark. This is a sample that favours compounds with a hit; in the whole collection about 0.47% have one here. Unless noted, calls come from the whole dose curve; as a rule, active = well fitted curve in the direction sought with a large enough effect; inconclusive = small, poorly fitted or top-dose-only effect, or another doubt; inactive = no such curve, though single readings can be large; an effect the other way counts as inactive or inconclusive.

SMILES	Hsp90 Hop PPI	USP2a inh	UbGFP stabilizer	TsaE inh	BRCT inh green	BRCT inh red
CO[C@@]12C[C@@H](COC(=O)c3cncc(Br)c3)CN(C)[C@H]1Cc1cn(C)c3cccc2c13	10µM!	i	i	i	i	i
Oc1c(CN2CCN(c3ccccn3)CC2)cc(Cl)c2cccnc12	7.9µM	i	i	i	i	i
O=c1c(-c2cccc(F)c2)nc2cncnc2n1-c1ccccc1	i	i	i	i	i	i
Oc1ccc(CNc2ccccc2F)c2cccnc12	5µM	i	i	i	i	i
O=C(O)c1cc(O)c2c(c1)[C@H]([C@H]1c3cc(C(=O)O)cc(O)c3C(=O)c3c(O[C@@H]4OC(CO)C(O)C(O)C4O)cccc31)c1cccc(O[C@@H]3OC(CO)C(O)C(O)C3O)c1C2=O (stereo partly drawn)	nt	13µM	nt	nt	i[3.08 µM]	6.3µM
Oc1c(Cl)cc(Cl)c2cccnc12	nt	i	nt	nt	i[3.08 µM]	i
COc1ccc(C(=O)Oc2c(CN3CCOCC3)cc(Cl)c3cccnc23)cc1	i	i	i	i	i	i
Oc1ccc(COCc2ccccc2)c2cccnc12	25µM	i	i	i	i	i
Oc1cc(Cc2ccccc2)cnc1CN1CCCCC1	i	i	i	i	i	i
COc1cc(C(=O)O[C@@H]2CC(C)=CC[C@@]3(C)CC[C@](O)(C(C)C)[C@H]23)ccc1O	i	nt	i	i	nt	nt
CCCNC(=O)OC[C@H]1O[C@@H](CCO/N=C\[C@@H](NS(=O)(=O)c2ccc(C)cc2)[C@H](C)/C=C\CC(=O)OC)C=C[C@@H]1Oc1ccc(OC)cc1	nt	nt	nt	nt	i[15.4 µM]	i[15.4 µM]
O=C(OCC(=O)N1CCCC1)c1cncc(Br)c1	i	i	i	i	i	i
CC(=O)OC[C@@H]1O[C@H](C/C=N\O[C@@H](C)CN2CCCc3nc(C)c(C)cc32)C=C[C@@H]1OC(C)=O	nt	nt	nt	nt	i[15.4 µM]	i[15.4 µM]
COC(=O)CC1C(C)(C)C(=O)C2CC3C4=CC(=O)OC(c5ccoc5)[C@]4(C)CCC3[C@@]1(C)C2=O (stereo partly drawn)	nt	i	nt	nt	i[3.08 µM]	i
Oc1ccc(Cl)c2cccnc12	nt	i	nt	nt	i[3.08 µM]	i
COc1ccccc1N1CCN(Cc2cc(Br)c(O)c3ncccc23)CC1	i[2.3 µM]	nt	i	i	i	i
Cc1ccccc1-c1nc(N2CCOCC2)c2ccccc2n1	i	13µM	i	?	i	i
C/C(=N/S(=O)(=O)c1ccc(Cl)c(Cl)c1)OCC(C)(C)C	i[11 µM]	nt	i[9.17 µM]	i	i[15.4 µM]	i[15.4 µM]
C=CC1=C(C)C2=NC1=CC1=NC(=CC3=NC(=CC4=NC(=C2)C(C)=C4CCC(=O)O)C(CCC(=O)O)=C3C)C(C=C)=C1C.[Zn]	5µM	nt	i	79µM	?	32µM
O=C(Oc1c(CN2CCOCC2)cc(Cl)c2cccnc12)c1ccc(F)cc1	13µM	i	i	i	i	i
S=C(Nc1ccccn1)c1ccccn1	10µM	i	i	i	i	i
COCc1cc(CN2CCCC2)c(O)c2ncccc12	3.2µM	i	i	i	i	i
CC1CCCCN1Cc1nc2c(c(=O)n(C)c(=O)n2C)n1Cc1c(F)cccc1Cl (stereo not drawn)	i	nt	i	79µM	0.63µM	?
Oc1c(CN2CCCCC2)cc(COCc2ccccc2)c2cccnc12	2.5µM	i	i	i	i	i
Oc1ccc(CNCc2ccccc2)c2cccnc12	?	nt	i[9.17 µM]	i	i[15.4 µM]	i[15.4 µM]
Cc1ccccc1-c1nc(N2CCN(C)CC2)c2ccccc2n1	i	i	i	i	i	i
CC(C)[C@@H](CC(=O)N[C@@H]1CCNC[C@H]1C(=O)N[C@H](CC(=O)N[C@@H](CCC(=O)O)CC(=O)O)Cc1ccccc1)NC(=O)C[C@H](Cc1c[nH]c2ccccc12)NC(=O)[C@@H]1CCCC[C@H]1N	32µM	nt	nt	?	nt	nt
CN(Cc1ccccc1)Cn1ccnc1	i[11 µM]	nt	i[9.17 µM]	i	i[15.4 µM]	i[15.4 µM]
